Among the data in PubChem BioAssay are composite z-score and z-score values, retold here.

Test [1] can be described thus: anti-His antibody binders, primary screen, artefact control for SMM control protein annotation, biochemical, small-molecule microarray, 635 nm fluorescence (AID 1128).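 Further: score merges feature fluorescence with signal-to-noise for each printed compound spot.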 Conditions: anti-His Alexa647 antibody binding, higher = more signal.
The test system of test [2] is Human papillomavirus type 1a E7 protein (residues 1-88). As to the kind of experiment: HPV1a E7 small-molecule binders, primary screen, biochemical, small-molecule microarray, residues 1-88, 635 nm (AID 1129). Conditions: small-molecule microarray binding, fluorescence 635 nm; higher = more signal.
The target of test [3] is Focal adhesion kinase 1 (Homo sapiens) (UniProt Q05397). As to the kind of experiment: small-molecule microarray binders of FAK, primary screen, biochemical, 635/667 nm fluorescence, BSA, DTT (AID 1130).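 Further: composite of spot emission at 667 nm and signal to noise over triplicate slides.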 Particulars: PTK2 binding, 635 nm fluorescence, higher = more signal.
Sequence of Focal adhesion kinase 1 (Homo sapiens) (Q05397 whole entry, looked up): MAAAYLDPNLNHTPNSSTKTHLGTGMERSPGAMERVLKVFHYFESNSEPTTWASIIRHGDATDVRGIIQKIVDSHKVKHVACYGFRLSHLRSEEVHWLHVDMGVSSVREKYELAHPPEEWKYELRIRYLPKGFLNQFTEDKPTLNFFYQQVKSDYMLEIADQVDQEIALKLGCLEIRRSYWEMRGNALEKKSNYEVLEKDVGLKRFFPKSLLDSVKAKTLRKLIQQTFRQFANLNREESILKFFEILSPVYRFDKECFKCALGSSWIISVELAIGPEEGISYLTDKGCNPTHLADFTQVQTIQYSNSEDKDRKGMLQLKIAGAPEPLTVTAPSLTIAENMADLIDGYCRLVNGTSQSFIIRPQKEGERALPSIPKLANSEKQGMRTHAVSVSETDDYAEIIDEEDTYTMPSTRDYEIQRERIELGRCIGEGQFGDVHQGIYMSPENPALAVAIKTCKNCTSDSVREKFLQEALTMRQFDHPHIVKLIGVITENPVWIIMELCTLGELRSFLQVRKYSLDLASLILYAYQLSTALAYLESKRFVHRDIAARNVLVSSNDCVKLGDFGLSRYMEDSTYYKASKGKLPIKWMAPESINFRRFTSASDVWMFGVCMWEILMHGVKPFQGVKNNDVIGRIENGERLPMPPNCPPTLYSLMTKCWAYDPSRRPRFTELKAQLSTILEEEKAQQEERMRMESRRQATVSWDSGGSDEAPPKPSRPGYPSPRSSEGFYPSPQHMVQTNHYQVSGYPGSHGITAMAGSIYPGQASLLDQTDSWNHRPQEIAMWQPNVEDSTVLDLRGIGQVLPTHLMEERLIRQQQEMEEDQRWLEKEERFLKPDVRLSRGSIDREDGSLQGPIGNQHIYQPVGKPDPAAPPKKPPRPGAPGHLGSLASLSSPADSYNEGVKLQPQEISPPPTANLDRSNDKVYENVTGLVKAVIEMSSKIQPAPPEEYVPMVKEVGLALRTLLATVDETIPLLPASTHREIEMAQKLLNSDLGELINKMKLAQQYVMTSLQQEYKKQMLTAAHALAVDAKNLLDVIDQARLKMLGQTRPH
In test [4] the test system is Fibrinogen (Alexa647-labelled). As to the kind of experiment: fibrinogen binders on compound microarrays, profiling panel, artefact control for SMM control-protein annotation, biochemical, small-molecule microarray, 635/667 nm fluorescence (AID 1131).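 Further: z-score merges 667 nm fluorescence with per-spot signal-to-noise over triplicate slides.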 Particulars: fibrinogen-A647 binding fluorescence, higher = more signal.
The target of test [5] is Follistatin (Homo sapiens) (UniProt P19883). As to the kind of experiment: follistatin binders on small-molecule microarrays, primary screen, biochemical, small-molecule microarray, 635/667 nm fluorescence (AID 1132). Particulars: FST binding, 635 nm fluorescence, higher = more signal.
Sequence of Follistatin (Homo sapiens) (P19883 whole entry, looked up): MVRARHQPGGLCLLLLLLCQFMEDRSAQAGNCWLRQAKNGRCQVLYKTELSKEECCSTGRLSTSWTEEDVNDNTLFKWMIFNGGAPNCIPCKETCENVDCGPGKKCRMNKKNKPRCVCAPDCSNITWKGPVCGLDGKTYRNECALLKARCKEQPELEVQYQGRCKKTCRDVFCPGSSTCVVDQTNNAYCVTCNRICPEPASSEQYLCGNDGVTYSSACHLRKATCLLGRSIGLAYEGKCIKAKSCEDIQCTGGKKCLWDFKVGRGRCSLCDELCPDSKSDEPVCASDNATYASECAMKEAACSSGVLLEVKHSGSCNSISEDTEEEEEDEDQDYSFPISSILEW
The target of test [6] is Fibroblast growth factor 2 (Homo sapiens) (UniProt P09038). As to the kind of experiment: FGF2 binders on small-molecule microarrays, primary screen, biochemical, small-molecule microarray, 635/667 nm fluorescence (AID 1133). Conditions: small-molecule microarray binding, FGF2, fluorescence 635/667; higher = more signal.
Sequence of Fibroblast growth factor 2 (Homo sapiens) (P09038 whole entry, looked up): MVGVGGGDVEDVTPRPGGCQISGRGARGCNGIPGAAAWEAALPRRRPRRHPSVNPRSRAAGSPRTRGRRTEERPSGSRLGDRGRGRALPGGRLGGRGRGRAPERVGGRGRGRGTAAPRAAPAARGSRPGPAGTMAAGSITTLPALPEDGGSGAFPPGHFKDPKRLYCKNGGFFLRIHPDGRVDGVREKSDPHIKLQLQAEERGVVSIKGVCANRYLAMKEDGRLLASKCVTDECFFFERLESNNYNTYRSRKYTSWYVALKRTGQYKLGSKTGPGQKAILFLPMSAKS
Test [7] is described as follows: mitochondrial membrane potential change in A549 cells, profiling panel, cell-based, JC-1 fluorescence, basal, 24 h, 100 nL (AID 1138).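 Further: A549 lung adenocarcinoma cells under basal conditions with no added stimulus; test concentration not given here.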 Particulars: higher = more signal.
The test system of another test is Lefty1. Nature of the test: Lefty1 binders on small-molecule microarrays, primary screen, biochemical, small-molecule microarray, 635/667 nm fluorescence (AID 1139). Conditions: small-molecule microarray binding, fluorescence 635/667; higher = more signal.
In test [8] the test system is wheat germ agglutinin (Triticum aestivum), Alexa647-labelled. As to the kind of experiment: wheat germ agglutinin binders on compound microarrays, profiling panel, artefact control for SMM control-protein annotation, biochemical, small-molecule microarray, 635/667 nm fluorescence (AID 1140).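 Further: score merges 667 nm feature emission with signal to noise over triplicate slides.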 Conditions: WGA-A647 binding, 635 nm fluorescence, higher = more signal.
Test [9] deals with Luciferin 4-monooxygenase (Photinus pyralis) (UniProt P08659). As to the kind of experiment: firefly luciferase enzyme inhibitors, primary screen, biochemical, luminescence, purified enzyme, 2006 set (AID 1141).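 Further: cell-free assay with purified firefly luciferase at 100 ng per well in PBS; test concentration not given here.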 Particulars: SteadyGlo luminescence, 30 min, higher = more signal, called active from +8 up or from −8 down.
Sequence of Luciferin 4-monooxygenase (Photinus pyralis) (P08659 whole entry, looked up): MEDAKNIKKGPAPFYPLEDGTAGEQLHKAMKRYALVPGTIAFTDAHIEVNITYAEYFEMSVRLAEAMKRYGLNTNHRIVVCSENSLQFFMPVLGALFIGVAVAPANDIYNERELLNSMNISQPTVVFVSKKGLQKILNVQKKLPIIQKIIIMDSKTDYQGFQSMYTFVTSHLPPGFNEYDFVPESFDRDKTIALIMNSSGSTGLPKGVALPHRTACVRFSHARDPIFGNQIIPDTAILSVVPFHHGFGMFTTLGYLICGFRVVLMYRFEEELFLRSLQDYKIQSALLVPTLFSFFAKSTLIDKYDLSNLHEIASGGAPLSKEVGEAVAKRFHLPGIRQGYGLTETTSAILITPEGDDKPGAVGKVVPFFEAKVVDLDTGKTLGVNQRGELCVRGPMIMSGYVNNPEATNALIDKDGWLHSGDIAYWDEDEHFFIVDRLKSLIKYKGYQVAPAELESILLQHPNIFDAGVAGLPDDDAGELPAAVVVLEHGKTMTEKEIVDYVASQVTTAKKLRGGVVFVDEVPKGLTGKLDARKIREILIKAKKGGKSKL
In test [10] the test system is Wnt5a (protein binding on small-molecule microarray). As to the kind of experiment: Wnt5a binders on small-molecule microarray, primary screen, biophysical, 635/667 nm fluorescence (AID 1142).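 Further: fluorescence read at 667 nm with signal to noise per printed feature.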 Conditions: 635 nm fluorescence, higher = more signal.
Test [11] can be described thus: cell viability in Huh7 cells, primary screen, cytotoxicity control for HCV replication inhibitor project, CellTiter-Glo luminescence, basal, 48 h (AID 1143).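 Further: Huh7 hepatoma cells carrying a hepatitis C replication reporter with no stimulus; test concentration not given here.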 Particulars: Huh7 HCV replicon, higher = more signal, called active from +8 up or from −8 down.
Test [12] can be described thus: P. aeruginosa biofilm formation inhibitors, primary screen, PAO1 strain, BacTiter-Glo luminescence, LB-PBS (AID 1144). Conditions: 12 h, higher = more signal.
Test [13] is described as follows: CREB reporter modulators without forskolin, primary screen, cell-based, PC12, CRE-LacZ reporter, unstimulated (AID 1145). Conditions: no forskolin, luminescence, 4.5 h, higher = more signal, called active from +8 up or from −8 down.
Test [14] in a line: CREB reporter modulators under forskolin, primary screen, cell-based, PC12, CRE-LacZ reporter, forskolin-stimulated (AID 1146).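 Further: PC12 cells with 6xCRE LacZ reporter stimulated by forskolin 10 µM; beta-galactosidase reporter signal reflecting CREB driven transcription.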 Particulars: luminescence, 4.5 h, higher = more signal, called active from +8 up or from −8 down.
Test [15] has as its target Streptavidin (Streptomyces avidinii) (UniProt P22629). As to the kind of experiment: streptavidin binders on small-molecule microarray, primary screen, artefact control for SMM compound annotation, biophysical, 635/667 nm fluorescence (AID 1147).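 Further: signal reflects streptavidin binding to arrayed compounds as a control protein.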 Particulars: streptavidin binding, higher = more signal.
A short description of test [16]: small-molecule binders of probe aInhba, primary screen, biochemical, small-molecule microarray, 635/667 nm fluorescence (AID 1148).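 Further: score merges 667nm spot fluorescence with signal-to-noise for antibody binding to printed compounds.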 Conditions: higher = more signal.
For test [17], the target named is Torsin-1A (Homo sapiens) (UniProt O14656). Nature of the test: torsin A binders from cell lysate, primary screen, small-molecule microarray, wild-type, 635/667 nm (AID 1149). Particulars: COS7 hTOR1A-WT lysate, 635 nm fluorescence, higher = more signal.
Sequence of Torsin-1A (Homo sapiens) (O14656 whole entry, looked up): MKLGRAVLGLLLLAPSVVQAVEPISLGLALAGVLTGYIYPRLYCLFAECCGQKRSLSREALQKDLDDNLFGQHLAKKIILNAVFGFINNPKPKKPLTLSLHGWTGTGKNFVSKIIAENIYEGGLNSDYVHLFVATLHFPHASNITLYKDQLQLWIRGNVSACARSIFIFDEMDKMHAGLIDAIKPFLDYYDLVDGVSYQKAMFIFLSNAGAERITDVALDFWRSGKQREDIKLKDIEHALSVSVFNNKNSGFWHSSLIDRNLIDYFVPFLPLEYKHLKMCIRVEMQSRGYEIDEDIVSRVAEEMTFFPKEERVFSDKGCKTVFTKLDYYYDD
For test [18] the target is unchanged. As to the kind of experiment: small-molecule binders of mutant TOR1A in lysate, primary screen, cell lysate, small-molecule microarray, COS7 lysate, 635/667 nm fluorescence (AID 1150).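 Further: score pools 667 nm emission and signal to noise measuring lysate protein binding.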 Conditions: COS7 hTOR1A mutant lysate, 635 nm fluorescence, higher = more signal.
Test [19] concerns Sonic hedgehog protein (Shh). Nature of the test: small-molecule binders of Shh protein, primary screen, biochemical, small-molecule microarray, 635/667 nm fluorescence (AID 1151).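 Further: Shh protein binding to compounds spotted on small-molecule microarray slides; score combines spot fluorescence intensity with signal-to-noise across triplicate slides.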 Conditions: small-molecule microarray binding, 635 nm fluorescence; higher = more signal.

Calls of active or inactive are those of the source. Unless noted, how the calls were made is not given here.

Sequence of Streptavidin (Streptomyces avidinii) (P22629 whole entry, looked up): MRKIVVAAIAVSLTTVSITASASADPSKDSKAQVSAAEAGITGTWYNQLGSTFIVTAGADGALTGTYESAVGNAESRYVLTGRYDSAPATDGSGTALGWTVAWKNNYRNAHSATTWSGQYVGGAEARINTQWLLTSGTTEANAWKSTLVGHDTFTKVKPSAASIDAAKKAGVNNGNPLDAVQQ

On to `O=C1C2C=CC(C(O)c3ccc(F)cc3)N(Nc3ccccc3F)C2C(=O)N1c1ccccc1` (stereo not given), for which the composite z-score in test [1] was 1.55; in test [2], 1.13; in test [3], 0.198; in test [4], 0.958; in [5] it was 1; in test [6], -0.514. Moreover, the composite z-score was -0.497 in the test with Lefty1; 1.17 in test [8]; -0.0864 in test [10]; 0.59 in [15]; 0.254 in test [16]; 0.0654 in the test with Torsin-1A (Homo sapiens) [17]. Moreover, the composite z-score in the test with Torsin-1A (Homo sapiens) [18] was 0.845; in test [19] it was -0.166. In addition, the z-score in [7] is -0.227; in test [9] it was 1.28 (inactive); in test [11], 0.486 (inactive); in [12] it was -0.746 (inactive); in [13], 0.433 (inactive); in [14], 1.53 (inactive).

As to `CN1C(=O)C2C=CC(C(O)Cc3ccccc3)N(Nc3ccccc3)C2C1=O` (stereo not given), the composite z-score in [1] was 1.61; in test [2], 0.257; in test [3], 0.385; in test [4], 0.944; in test [5], 0.27; in test [6], -0.408. The composite z-score with Lefty1 was -0.0697; in test [8], 1.12; in test [10], -0.0943; in [15] it was 0.996; in test [16], 0.0622; with Torsin-1A (Homo sapiens) [17], 0.279. The composite z-score in the test with Torsin-1A (Homo sapiens) [18] was 0.444; in test [19], -0.52. Also, the z-score was -0.375 in test [7]; -0.492 (inactive) in test [9]; 0.329 (inactive) in test [11]; -1.16 (inactive) in test [12]; 0.626 (inactive) in test [13]; 0.0426 (inactive) in test [14].

`COCCOC(=O)N1C(=O)[C@@]2(c3cc(C#CC4=CCCCC4)ccc31)[C@H](C(N)=O)[C@H]1C(=O)O[C@H](c3ccccc3)[C@H](c3ccccc3)N1[C@@H]2c1ccc(OCCO)cc1`: the composite z-score in [1] stood at 2.26; in test [2] it was 1.21; in [3] it was 0.797; in test [4], 0.938; in test [5], 0.371; in test [6], 0.925. The composite z-score was 0.517 in the test with Lefty1; 0.773 in [8]; 0.14 in test [10]; -0.602 in test [15]; -0.406 in [16]; 0.394 in the test with Torsin-1A (Homo sapiens) [17]. The composite z-score with Torsin-1A (Homo sapiens) [18] came to 0.644; in test [19], 1.02. In addition, the z-score in test [7] was -1.65; in test [9], -1.8 (inactive); in test [11], -4.37 (inactive); in test [12], -1.72 (inactive); in test [13] it was -0.195 (inactive); in test [14], -0.327 (inactive).

On to `[N-]=[N+]=Nc1ccccc1C[C@@]1(C(=O)NCCN2CCOCC2)N=C(c2ccc(OCCCO)cc2)O[C@@H]1c1ccccc1`, for which the composite z-score stood at 0.76 in test [1]; 1.26 in test [2]; 0.85 in [3]; 1.03 in test [4]; 1.3 in [5]; 1.19 in test [6]. In addition, the composite z-score in the test on Lefty1 came to 0.7; in test [8], 0.823; in [10], 0.785; in test [15], 0.302; in [16] it was 0.258; with Torsin-1A (Homo sapiens) [17], 0.304. In addition, the composite z-score was 0.617 with Torsin-1A (Homo sapiens) [18] and 0.721 in test [19]. In addition, the z-score in test [7] was 0.662; in test [9], -1.7 (inactive); in test [11], -3.8 (inactive); in [12], -0.49 (inactive); in test [13] it was -0.435 (inactive); in [14] it was -1.61 (inactive).
